# Results taken from PubChem BioAssay (NCATS).
# Several values for one entry are separate records, joined by “and”; a condition that tells them apart may be missing. Identical values can stand only once. Results filed as inconclusive are left out. Where a call stands in place of a potency, no number is given. Some compounds were tested as several samples or in several runs, with calls that do not always agree. Activity calls are given as the source filed them. Calls come from the whole dose curve; as a rule, active = well fitted curve in the direction sought with a large enough effect; inconclusive = small, poorly fitted or top-dose-only effect, or another doubt; inactive = no such curve, though single readings can be large; an effect the other way counts as inactive or inconclusive.
# Tests used:
# [1] = target: Glutathione peroxidase 1 (Homo sapiens) (UniProt P07203); assay: Primary qHTS Assay for Inhibitors of Recombinant Selenoprotein Glutathione Peroxidase 1 (GPX1) (AID 1845191); note: nearly all actives have a fitted effect of over 65% in size; note: potency is the fitted concentration of half-maximal effect
# Chain of Glutathione peroxidase 1 (Homo sapiens) (P07203 whole entry, looked up): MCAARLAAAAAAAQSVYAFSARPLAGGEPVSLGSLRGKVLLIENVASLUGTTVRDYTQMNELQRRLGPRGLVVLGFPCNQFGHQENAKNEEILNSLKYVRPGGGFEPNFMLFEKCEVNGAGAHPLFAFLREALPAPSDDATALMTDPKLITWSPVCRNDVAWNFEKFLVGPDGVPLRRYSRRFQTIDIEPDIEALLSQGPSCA
# How it was run: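 Recombinant GPX1 (10 nM final) was preincubated with compound for 30 min at room temperature, then reacted with 1 mM GSH, 0.5 mM CHP, 0.5 mM NADPH and 100 nM glutathione reductase; NADPH fluorescence (340/450 nm) was read at 0 and 15 min.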
# [2] = target: Luciferin 4-monooxygenase (Photinus pyralis) (UniProt P08659); assay: Primary firefly luciferase (FLuc) qHTS assay for identification of artifact compounds. (AID 1845220); note: nearly all actives have a fitted effect of over 60% in size
# How it was run: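 Reaction readout was CCD-imaged luminescence, taken 5 min after adding 10 nM purified firefly enzyme to compound-treated wells holding 10 uM luciferin and ATP in pH 7.6 buffer.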
# [3] = Primary fluorescence-based thiol-reactive (MSTI) qHTS assay for identification of artifact compounds. (AID 1845221); note: nearly all actives have a fitted effect of over 65% in size; note: potency is the fitted concentration of half-maximal effect
# How it was run: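 Probe: MSTI 4 uM, PBS pH 7.4, 2% DMSO. Incubation 1 h, RT, light-protected. Readout fluorescence 525/598 nm.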
# [4] = system: Nanoluciferase (engineered Oplophorus gracilirostris luciferase); assay: Primary Nanoluciferase (NLuc) qHTS assay for identification of artifact compounds. (AID 1845222);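 note: NLuc secreted into diluted conditioned medium of S16 cells; series mostly up to about 54 µM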
# How it was run: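 Concentration-response data were obtained by luminescence after 5 min with Nano-Glo substrate at 1:100. The enzyme was diluted S16 NLuc-expressing cell medium, preincubated with compound for 15 min at RT. Curves were fitted with a 4-parameter Hill model.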
# [5] = Primary redox qHTS assay for identification of artifact compounds. (AID 1845223)
# How it was run: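 Amplex Red (25 uM) and HRP (250 mU/mL) in HBSS, with compounds for 15 min, then 250 uM DTT for 30 min, room temperature, dark. Fluorescence 525/598 nm read; normalized to DMSO and 10 uM DA3003; Hill fit.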
# [6] = Quantitative High-Throughput drug screen in 47 multiple myeloma cell lines against the NCATS MIPE library collection: Delta47_JCRB cell viability assay (AID 1918925; note: nearly all actives have a fitted effect of over 45% in size; note: potency is the fitted concentration of half-maximal effect)
# How it was run: (§1)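 Myeloma cells (500 per well) were exposed to MIPE 4.0 compounds by pin transfer and incubated 48 hours at 37C, 5% CO2. Viability was read as ATP by CellTiter-Glo luminescence, normalised to DMSO (100%) and media-only (0%) wells.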
# [7] = Quantitative High-Throughput drug screen in 47 multiple myeloma cell lines against the NCATS MIPE library collection: Karpas620_DSMZ cell viability assay (AID 1918959); note: nearly all actives have a fitted effect of over 30% in size; note: potency is the fitted concentration of half-maximal effect
# How it was run: (§2)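 CellTiter-Glo luminescence (ATP) after 48 h compound exposure, 37C/5% CO2; 500 cells/well; MIPE 4.0 approved/investigational drugs pinned in; DMSO = 100%, media only = 0% viability.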
# [8] = target: Phospholipid hydroperoxide glutathione peroxidase GPX4 (Homo sapiens) (UniProt P36969); assay: Primary qHTS Assay for Inhibitors of Recombinant Selenoprotein Glutathione Peroxidase 4 (GPX4) (AID 1845192); note: nearly all actives have a fitted effect of over 65% in size; note: potency is the fitted concentration of half-maximal effect
# Chain of Phospholipid hydroperoxide glutathione peroxidase GPX4 (Homo sapiens) (P36969 whole entry, looked up): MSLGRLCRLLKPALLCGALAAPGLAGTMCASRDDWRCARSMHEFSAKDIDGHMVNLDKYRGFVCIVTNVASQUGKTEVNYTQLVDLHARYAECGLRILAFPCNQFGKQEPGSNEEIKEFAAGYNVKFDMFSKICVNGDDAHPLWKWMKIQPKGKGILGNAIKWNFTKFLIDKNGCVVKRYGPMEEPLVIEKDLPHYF
# How it was run: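 GR-coupled readout: 100 nM GR, 1 mM GSH, 0.5 mM NADPH; NADPH fluorescence (ex 340/em 450 nm) read at t=0 and after 15 min RT. GPX4 200 nM, preincubated 30 min with compound; substrate 0.5 mM CHP.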
# [9] = Quantitative High-Throughput drug screen in 47 multiple myeloma cell lines against the NCATS MIPE library collection: FR4_PLB cell viability assay (AID 1918924; note: nearly all actives have a fitted effect of over 35% in size; note: potency is the fitted concentration of half-maximal effect)
# How it was run: as §2
# [10] = Quantitative High-Throughput drug screen in 47 multiple myeloma cell lines against the NCATS MIPE library collection: AMO1_DSMZ cell viability assay (AID 1918927; note: nearly all actives have a fitted effect of over 30% in size; note: potency is the fitted concentration of half-maximal effect)
# How it was run: as §1
# [11] = Quantitative High-Throughput drug screen in 47 multiple myeloma cell lines against the NCATS MIPE library collection: EJM_DSMZ cell viability assay (AID 1918926; note: nearly all actives have a fitted effect of over 30% in size; note: potency is the fitted concentration of half-maximal effect)
# How it was run: as §1
# [12] = Quantitative High-Throughput drug screen in 47 multiple myeloma cell lines against the NCATS MIPE library collection: ARD_JJKsccE7 cell viability assay (AID 1918929; note: potency is the fitted concentration of half-maximal effect)
# How it was run: as §1
# [13] = Quantitative High-Throughput drug screen in 47 multiple myeloma cell lines against the NCATS MIPE library collection: ARP1_JJKsccF8 cell viability assay (AID 1918928; note: nearly all actives have a fitted effect of over 40% in size; note: potency is the fitted concentration of half-maximal effect)
# How it was run: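 ATP readout (CellTiter-Glo), 48 h drug incubation, 37 °C/5% CO2, 500 cells per well; normalisation to DMSO (100%) and media-only (0%) controls.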
structure (smiles),measurement,setting,value
COc1ccc2cc(-c3nc(-c4ccc(S(C)=O)cc4)[nH]c3-c3ccncc3)ccc2c1 (centres undefined),Potency,[1],inactive
same,Potency,[2],inactive
same,Potency,[3],inactive
same,Potency,[4],inactive
same,outcome,[5],inactive
same,Potency,[6],16.6 µM (active)
same,Potency,[7],18.7 µM (active)
O=c1c(O)c(-c2ccc(O)cc2)oc2cc(O)cc(O)c12,Potency,[1],inactive
same,Potency,[8],inactive
same,Potency,[9],inactive
same,Potency,[6],20.9 µM (active)
same,Potency,[10],9.35 µM (active)
same,Potency,[7],18.7 µM (active)
C[C@]12CCC3c4ccc(O)cc4CCC3C1CCC2=O (some centres undefined),Potency,[1],inactive
same,Potency,[8],inactive
same,Potency,[9],1.87 µM (active)
same,Potency,[6],inactive
same,Potency,[11],inactive
same,Potency,[10],0.833 µM (active)
same,Potency,[12],inactive
same,Potency,[7],inactive
CC(=O)Oc1cc2c(s1)CCN(C(C(=O)C1CC1)c1ccccc1F)C2 (centres undefined),Potency,[1],16.1 µM (active) and inactive and 20.2 µM (active)
same,Potency,[8],inactive
same,Potency,[6],3.32 µM (active)
same,Potency,[10],1.87 µM (active)
same,Potency,[13],1.32 µM (active)
same,Potency,[7],1.18 µM (active)
CC(C)n1nc(-c2ccc3oc(N)nc3c2)c2c(N)ncnc21,Potency,[1],inactive
same,Potency,[2],inactive
same,Potency,[3],inactive
same,Potency,[4],inactive
same,outcome,[5],inactive
same,Potency,[6],0.0059 µM (active)
same,Potency,[7],1.18 µM (active)
CN1C[C@H]2c3ccccc3Oc3ccc(Cl)cc3[C@@H]2C1,Potency,[1],inactive
same,Potency,[8],inactive
same,Potency,[9],inactive
same,Potency,[6],inactive
same,Potency,[11],inactive
same,Potency,[13],inactive
COc1cc(NC(=O)c2ccc(-c3ccc(Cl)cc3)o2)cc(OC)c1,Potency,[1],inactive
same,Potency,[8],inactive
same,Potency,[9],inactive
same,Potency,[6],2.35 µM (active)
same,Potency,[11],inactive
same,Potency,[10],7.43 µM (active)
same,Potency,[13],inactive
same,Potency,[7],20.9 µM (active)
O=C(O)c1cc(-c2ccccc2)nc2ccccc12,Potency,[1],inactive
same,Potency,[8],inactive
same,Potency,[3],inactive
same,Potency,[4],inactive
same,outcome,[5],inactive
CC(C)(C)C(=O)Oc1ccc2c(c1)nc(NC(=O)c1cccc([N+](=O)[O-])c1)n2CCCO,Potency,[1],inactive
same,Potency,[8],inactive
same,Potency,[6],inactive
same,Potency,[11],13.2 µM (active)
same,Potency,[10],inactive
same,Potency,[12],inactive
same,Potency,[7],inactive
CC(=O)OC1C(C)OC(Oc2c(-c3ccc(O)cc3)oc3cc(O)cc(O)c3c2=O)C(O)C1OC(C)=O (centres undefined),Potency,[1],inactive
same,Potency,[8],inactive
same,Potency,[13],inactive
CC(C)C(=O)Oc1ccc(CO)cc1[C@H](CCN(C(C)C)C(C)C)c1ccccc1,Potency,[1],inactive
same,Potency,[2],inactive
same,Potency,[3],inactive
same,Potency,[4],inactive
same,outcome,[5],inactive
same,Potency,[11],inactive
same,Potency,[10],inactive
same,Potency,[13],inactive
same,Potency,[12],inactive
same,Potency,[7],inactive
N#CC1(c2ccc(NC(=O)c3cccnc3NCc3ccncc3)cc2)CCCC1,Potency,[1],inactive
same,Potency,[8],inactive
same,Potency,[11],inactive
same,Potency,[10],inactive
same,Potency,[13],inactive
same,Potency,[12],inactive
same,Potency,[7],inactive
O=C(O)CCC1CCC(c2cc(F)ccc2F)(S(=O)(=O)c2ccc(Cl)cc2)CC1 (centres undefined),Potency,[1],inactive
same,Potency,[8],inactive
same,Potency,[9],inactive
same,Potency,[6],5.9 µM (active)
same,Potency,[11],inactive
same,Potency,[10],5.9 µM (active)
same,Potency,[13],inactive
same,Potency,[12],14.8 µM (active)
O=c1cc(-c2cccc3c2Sc2ccccc2S3)oc(N2CCOCC2)c1,Potency,[1],inactive
same,Potency,[8],inactive
same,Potency,[9],26.4 µM (active)
same,Potency,[6],5.26 µM (active)
same,Potency,[10],16.6 µM (active)
same,Potency,[7],18.7 µM (active)
CC(C)C(C)C=CC(C)C1CCC2C3=CC=C4CC(O)CCC4(C)C3CCC21C (centres undefined),Potency,[1],inactive
same,Potency,[8],inactive
same,Potency,[9],inactive
same,Potency,[6],inactive
same,Potency,[11],inactive
same,Potency,[10],inactive
same,Potency,[13],inactive
same,Potency,[12],inactive
same,Potency,[7],18.7 µM (active)
N#C[C@H]1C[C@H]2C[C@@H]2N1C(=O)[C@@H](N)C12CC3CC(CC(O)(C3)C1)C2,Potency,[1],inactive
same,Potency,[8],inactive
same,Potency,[9],inactive
same,Potency,[11],inactive
same,Potency,[10],inactive
same,Potency,[13],3.72 µM (active)
same,Potency,[12],inactive
same,Potency,[7],inactive
CC(C)C[C@H](CC(=O)O)C(=O)N[C@@H](Cc1c[nH]c2ccccc12)C(=O)N[C@@H](C)c1ccccc1,Potency,[1],inactive
same,Potency,[8],inactive
same,Potency,[11],inactive
same,Potency,[10],inactive
same,Potency,[13],inactive
same,Potency,[7],inactive
O=c1cc(-c2ccccc2)oc2cc(O)cc(O)c12,Potency,[1],inactive
same,Potency,[8],inactive
same,Potency,[9],inactive
same,Potency,[11],inactive
same,Potency,[10],16.6 µM (active)
same,Potency,[12],26.4 µM (active)
CCOc1ccc(Nc2nc(-c3c(C)nc4ccccn34)cs2)cc1,Potency,[1],inactive
same,Potency,[2],inactive
same,Potency,[3],2.67 µM (active)
same,Potency,[4],inactive
same,outcome,[5],inactive
same,Potency,[10],0.001 µM (active)
same,Potency,[13],0.003 µM (active)
same,Potency,[7],0.0015 µM (active)
COc1cccc([C@@H](C)NCCCc2ccccc2Cl)c1,Potency,[1],inactive
same,Potency,[11],inactive
same,Potency,[13],inactive
CCOC(CN1C(=O)[C@](CC(=O)Nc2ccc(C)cc2)(NC(=O)Nc2ccc(C)cc2)c2ccccc21)OCC,Potency,[1],inactive
same,Potency,[11],inactive
same,Potency,[7],16.6 µM (active)
C[C@]12CC[C@@H]3c4ccc(O)cc4C[C@@H](CCCCCCCCCS(=O)CCCC(F)(F)C(F)(F)F)[C@H]3[C@H]1CC[C@H]2O (some centres undefined),Potency,[1],inactive
same,Potency,[9],inactive
same,Potency,[10],inactive
same,Potency,[7],inactive
N[C@@]1(C(=O)O)CS(=O)(=O)[C@H]2[C@H](C(=O)O)[C@H]21,Potency,[1],inactive
same,Potency,[9],inactive
same,Potency,[6],9.35 µM (active)
same,Potency,[11],inactive
same,Potency,[13],inactive
same,Potency,[7],inactive
O=c1cc(-c2ccccc2)oc2cc(O)c(O)c(O)c12,Potency,[1],inactive
same,Potency,[11],inactive
same,Potency,[12],inactive
same,Potency,[7],inactive
O=C(NOCC(O)CO)c1cc(Br)c(F)c(F)c1Nc1ccc(I)cc1F (centres undefined),Potency,[1],inactive
same,Potency,[9],inactive
same,Potency,[11],inactive
same,Potency,[7],inactive
O=C(NC1CCOCC1)c1ccc(-c2cc(-c3cn[nH]c3-c3ccccn3)ccn2)cc1,Potency,[8],inactive
same,Potency,[2],inactive
same,Potency,[3],inactive
same,Potency,[4],inactive
same,outcome,[5],inactive
same,Potency,[9],inactive
same,Potency,[11],inactive
same,Potency,[13],inactive
same,Potency,[12],0.0296 µM (active)
same,Potency,[7],inactive
CCS(=O)(=O)N1CC(CC#N)(n2cc(-c3ncnc4[nH]ccc34)cn2)C1,Potency,[8],16.1 µM (active)
same,Potency,[2],inactive
same,Potency,[3],inactive
same,Potency,[4],inactive
same,outcome,[5],inactive
same,Potency,[9],16.6 µM (active)
same,Potency,[10],3.72 µM (active)
O=C1C(Cl)=C(NCCN2CCOCC2)C(=O)c2ncccc21,Potency,[1],9.16 µM (active)
same,Potency,[9],6.62 µM (active)
same,Potency,[6],7.43 µM (active)
same,Potency,[11],7.43 µM (active)
same,Potency,[10],2.96 µM (active)
same,Potency,[13],4.69 µM (active)
same,Potency,[12],5.26 µM (active)
same,Potency,[7],1.48 µM (active)
O=C(O)c1c(Cl)c(Cl)c(Cl)c(Cl)c1-c1c2cc(I)c(=O)c(I)c-2oc2c(I)c(O)c(I)cc12,Potency,[1],inactive
same,Potency,[6],14.8 µM (active)
same,Potency,[10],13.2 µM (active)
same,Potency,[7],14.8 µM (active)
